Measured values published in the supplement of paper PMC10849652.
Targets with a hit are over-represented here; the source holds about 7,900 in all. About 0.6% of all pairs of compound and target were hits. Values without a mark were called inactive.

How the values were obtained:
Assay in all cases: log2 fold change, soluble protein after heating vs DMSO (PISA); higher = thermal stabilisation; K562 cells, 10 uM, 30 min; active = over 0.2 and 3.5 SD of the protein, either way, in both replicates (recomputed)
IRAK-1-4 Inhibitor I = compound: C1COCCN1CCN2C3=CC=CC=C3N=C2NC(=O)C4=CC(=CC=C4)[N+](=O)[O-] [IRAK-1-4 Inhibitor I]
How it was run: (§1)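 K562 cells at 2×10^6 cells/mL were treated with 10 μM compound for 30 min. Aliquots were heated for 3 min across 48°C-58°C, pooled, and extracted in PBS with 0.5% NP-40 at 4°C; soluble protein was the supernatant after 21,000xg for 90 min. Soluble protein was quantified by TMTpro 16plex LC-MS/MS with channel sums equalised, and reported as log2 fold change in thermal stability against DMSO controls, with values from duplicates.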

ibrutinib = compound: C=CC(=O)N1CCC[C@@H](n2nc(-c3ccc(Oc4ccccc4)cc3)c3c(N)ncnc32)C1 [ibrutinib]
How it was run: as §1

[1] = compound: CC(=O)c1cnc2ccc(-c3cc(Cl)c(O)c(Cl)c3)nc2c1N[C@H]1CC[C@H](CN(C)C)CC1
How it was run: as §1

ralimetinib = compound: CC(C)(C)Cn1c(N)nc2ccc(-c3[nH]c(C(C)(C)C)nc3-c3ccc(F)cc3)nc21 [ralimetinib]
How it was run: as §1

[2] = compound: CC(C)(O)CC(=O)NCCn1ccc2ncnc(Nc3ccc(Oc4cccc(C(F)(F)F)c4)c(Cl)c3)c21
How it was run: as §1

[3] = compound: CC(C)C1=C2N=C(C=C(N2N=C1)NCC3=CC=CC=C3)NCCCCCCN
How it was run: as §1

[4] = compound: CC(C)C[C@@H](C=O)NC(=O)[C@H](CC(C)C)NC(=O)[C@H](CC(C)C)NC(=O)OCc1ccccc1
How it was run: as §1

pinometostat = compound: CC(C)N(C[C@H]1O[C@@H](n2cnc3c(N)ncnc32)[C@H](O)[C@@H]1O)[C@H]1C[C@@H](CCc2nc3cc(C(C)(C)C)ccc3[nH]2)C1 [pinometostat]
How it was run: as §1

[5] = compound: CC1=C(C(CC(=O)N1)C2=CC=C(C=C2)C(F)(F)F)C(=O)NC3=C(C=C4C(=C3)C=NN4)F
How it was run: as §1

[6] = compound: CC1=C(C2=C(C=C1)C(=O)C3=CC=CC=C3N2CCCN)C
How it was run: as §1

[7] = compound: CC1=C(C=C(C=C1)NC(=O)C2=CC(=CC=C2)C(C)(C)C#N)NC3=CC4=C(C=C3)N=CN(C4=O)C
How it was run: as §1

[8] = compound: CC1=C(C=C(C=C1)NC(=O)C2=CC(=CC=C2)N(C)C)NC(=O)C3=CC=C(C=C3)O
How it was run: as §1

[9] = compound: CC1=NC(=CC=C1)C2=C(N=C(N2)C(C)(C)C)C3=CC4=NC=CN=C4C=C3
How it was run: as §1

Nexturastat A = compound: CCCCN(Cc1ccc(C(=O)NO)cc1)C(=O)Nc1ccccc1 [Nexturastat A]
How it was run: as §1

[10] = compound: CCCc1cc(C)[nH]c(=O)c1CNC(=O)c1cc(-c2ccnc(N3CCN(C)CC3)c2)cc2c1cnn2C(C)C
How it was run: as §1

givinostat = compound: CCN(CC)Cc1ccc2cc(COC(=O)Nc3ccc(C(=O)NO)cc3)ccc2c1 [givinostat]
How it was run: as §1

barasertib = compound: CCN(CCCOc1ccc2c(Nc3cc(CC(=O)Nc4cccc(F)c4)[nH]n3)ncnc2c1)CCOP(=O)(O)O [barasertib]
How it was run: as §1

vemurafenib = compound: CCCS(=O)(=O)Nc1ccc(F)c(C(=O)c2c[nH]c3ncc(-c4ccc(Cl)cc4)cc23)c1F [vemurafenib]
How it was run: as §1

[11] = compound: CC1=CC=C(C=C1)SC2=C3C=C(SC3=CN=C2)C(=O)N
How it was run: as §1

[12] = compound: CCCS(=O)(=O)Nc1ccc(F)c(C(=O)c2c[nH]c3ncc(Cl)cc23)c1F
How it was run: as §1

Sequence of UniProt P55196 (P55196 whole entry, looked up): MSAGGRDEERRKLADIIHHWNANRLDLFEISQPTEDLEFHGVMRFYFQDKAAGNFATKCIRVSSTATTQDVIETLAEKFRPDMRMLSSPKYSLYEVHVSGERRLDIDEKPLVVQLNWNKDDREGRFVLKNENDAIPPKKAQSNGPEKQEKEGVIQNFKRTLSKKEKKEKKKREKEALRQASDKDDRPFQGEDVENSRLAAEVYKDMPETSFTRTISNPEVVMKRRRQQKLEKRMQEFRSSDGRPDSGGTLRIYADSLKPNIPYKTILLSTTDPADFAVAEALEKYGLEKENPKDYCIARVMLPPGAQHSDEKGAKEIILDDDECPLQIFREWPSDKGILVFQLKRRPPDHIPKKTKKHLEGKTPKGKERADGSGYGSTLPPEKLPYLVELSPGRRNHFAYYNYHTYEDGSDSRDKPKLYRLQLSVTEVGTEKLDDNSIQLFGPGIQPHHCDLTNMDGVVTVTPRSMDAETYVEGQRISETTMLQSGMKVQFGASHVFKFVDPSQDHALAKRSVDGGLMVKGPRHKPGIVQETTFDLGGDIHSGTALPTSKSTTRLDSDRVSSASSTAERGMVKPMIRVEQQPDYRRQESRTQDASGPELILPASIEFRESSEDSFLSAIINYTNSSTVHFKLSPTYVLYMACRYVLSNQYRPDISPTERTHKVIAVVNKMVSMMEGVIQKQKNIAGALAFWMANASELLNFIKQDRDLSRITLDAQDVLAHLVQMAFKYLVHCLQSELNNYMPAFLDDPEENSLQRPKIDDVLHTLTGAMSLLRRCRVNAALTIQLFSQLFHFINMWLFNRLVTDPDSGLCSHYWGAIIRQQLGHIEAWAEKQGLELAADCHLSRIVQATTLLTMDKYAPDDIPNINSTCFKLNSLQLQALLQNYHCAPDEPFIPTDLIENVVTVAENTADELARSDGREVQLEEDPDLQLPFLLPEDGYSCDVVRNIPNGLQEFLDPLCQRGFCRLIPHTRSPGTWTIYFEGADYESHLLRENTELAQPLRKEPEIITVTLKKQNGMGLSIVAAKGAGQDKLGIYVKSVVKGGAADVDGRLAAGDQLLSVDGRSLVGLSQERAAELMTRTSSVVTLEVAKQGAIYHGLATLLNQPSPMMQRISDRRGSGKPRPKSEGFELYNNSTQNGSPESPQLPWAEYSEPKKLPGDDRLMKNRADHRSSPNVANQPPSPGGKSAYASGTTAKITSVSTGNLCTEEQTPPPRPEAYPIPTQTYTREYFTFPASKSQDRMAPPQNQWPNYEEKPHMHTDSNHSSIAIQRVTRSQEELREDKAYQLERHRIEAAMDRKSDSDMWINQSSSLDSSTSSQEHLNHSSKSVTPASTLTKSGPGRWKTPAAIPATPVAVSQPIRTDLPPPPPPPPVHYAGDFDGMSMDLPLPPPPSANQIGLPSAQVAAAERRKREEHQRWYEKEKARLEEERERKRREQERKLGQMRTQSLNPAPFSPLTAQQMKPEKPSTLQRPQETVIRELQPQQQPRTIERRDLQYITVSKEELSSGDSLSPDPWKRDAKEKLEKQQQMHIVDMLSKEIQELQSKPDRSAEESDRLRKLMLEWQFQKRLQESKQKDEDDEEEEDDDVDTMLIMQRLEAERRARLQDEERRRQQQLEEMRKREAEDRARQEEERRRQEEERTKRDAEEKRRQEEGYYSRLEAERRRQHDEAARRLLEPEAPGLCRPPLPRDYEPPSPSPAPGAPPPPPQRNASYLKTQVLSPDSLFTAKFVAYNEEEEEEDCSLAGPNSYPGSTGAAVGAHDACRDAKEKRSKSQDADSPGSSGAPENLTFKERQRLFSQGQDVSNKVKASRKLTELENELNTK
Sequence of UniProt Q9BX63 (Q9BX63 whole entry, looked up): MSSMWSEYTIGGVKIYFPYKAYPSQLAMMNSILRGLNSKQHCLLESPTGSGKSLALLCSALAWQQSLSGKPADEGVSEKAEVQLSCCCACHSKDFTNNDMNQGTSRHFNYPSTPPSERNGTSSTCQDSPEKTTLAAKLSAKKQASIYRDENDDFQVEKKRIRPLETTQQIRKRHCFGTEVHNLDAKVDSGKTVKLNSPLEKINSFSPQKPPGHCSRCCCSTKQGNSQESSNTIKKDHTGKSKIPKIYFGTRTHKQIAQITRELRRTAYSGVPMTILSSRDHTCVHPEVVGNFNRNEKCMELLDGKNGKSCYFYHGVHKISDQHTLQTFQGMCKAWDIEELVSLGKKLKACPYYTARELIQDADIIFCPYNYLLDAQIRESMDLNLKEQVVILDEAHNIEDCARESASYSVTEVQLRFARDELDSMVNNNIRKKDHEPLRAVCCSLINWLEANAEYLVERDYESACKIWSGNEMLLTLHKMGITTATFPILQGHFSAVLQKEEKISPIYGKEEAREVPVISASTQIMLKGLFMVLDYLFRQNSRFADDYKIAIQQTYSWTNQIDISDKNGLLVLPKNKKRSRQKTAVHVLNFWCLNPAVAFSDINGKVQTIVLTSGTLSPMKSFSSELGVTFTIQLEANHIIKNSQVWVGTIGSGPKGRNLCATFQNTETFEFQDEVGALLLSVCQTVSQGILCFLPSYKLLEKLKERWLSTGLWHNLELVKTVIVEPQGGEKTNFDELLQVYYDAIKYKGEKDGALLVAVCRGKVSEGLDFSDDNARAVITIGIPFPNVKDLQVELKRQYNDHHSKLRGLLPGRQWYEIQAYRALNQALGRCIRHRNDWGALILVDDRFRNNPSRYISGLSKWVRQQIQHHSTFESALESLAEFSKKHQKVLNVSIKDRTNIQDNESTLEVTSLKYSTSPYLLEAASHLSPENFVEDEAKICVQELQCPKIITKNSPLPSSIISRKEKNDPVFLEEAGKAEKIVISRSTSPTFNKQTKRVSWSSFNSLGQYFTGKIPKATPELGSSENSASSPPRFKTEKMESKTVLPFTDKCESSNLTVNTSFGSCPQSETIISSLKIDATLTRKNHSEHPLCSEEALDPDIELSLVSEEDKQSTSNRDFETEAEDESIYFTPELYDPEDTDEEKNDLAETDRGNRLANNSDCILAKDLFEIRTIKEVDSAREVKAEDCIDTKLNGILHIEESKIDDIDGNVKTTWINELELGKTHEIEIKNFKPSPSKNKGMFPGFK
Sequence of UniProt Q8N6T3 (Q8N6T3 whole entry, looked up): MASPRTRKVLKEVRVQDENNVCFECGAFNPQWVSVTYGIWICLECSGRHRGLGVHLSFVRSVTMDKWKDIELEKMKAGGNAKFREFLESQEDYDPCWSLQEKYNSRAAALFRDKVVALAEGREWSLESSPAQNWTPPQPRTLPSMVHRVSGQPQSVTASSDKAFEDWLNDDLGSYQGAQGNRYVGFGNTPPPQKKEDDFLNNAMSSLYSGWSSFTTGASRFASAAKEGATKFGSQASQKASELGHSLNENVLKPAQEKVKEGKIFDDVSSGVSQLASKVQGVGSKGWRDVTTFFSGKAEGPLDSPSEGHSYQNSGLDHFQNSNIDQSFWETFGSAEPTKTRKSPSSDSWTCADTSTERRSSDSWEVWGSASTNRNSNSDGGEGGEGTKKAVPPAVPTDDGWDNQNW
Sequence of UniProt Q15059 (Q15059 whole entry, looked up): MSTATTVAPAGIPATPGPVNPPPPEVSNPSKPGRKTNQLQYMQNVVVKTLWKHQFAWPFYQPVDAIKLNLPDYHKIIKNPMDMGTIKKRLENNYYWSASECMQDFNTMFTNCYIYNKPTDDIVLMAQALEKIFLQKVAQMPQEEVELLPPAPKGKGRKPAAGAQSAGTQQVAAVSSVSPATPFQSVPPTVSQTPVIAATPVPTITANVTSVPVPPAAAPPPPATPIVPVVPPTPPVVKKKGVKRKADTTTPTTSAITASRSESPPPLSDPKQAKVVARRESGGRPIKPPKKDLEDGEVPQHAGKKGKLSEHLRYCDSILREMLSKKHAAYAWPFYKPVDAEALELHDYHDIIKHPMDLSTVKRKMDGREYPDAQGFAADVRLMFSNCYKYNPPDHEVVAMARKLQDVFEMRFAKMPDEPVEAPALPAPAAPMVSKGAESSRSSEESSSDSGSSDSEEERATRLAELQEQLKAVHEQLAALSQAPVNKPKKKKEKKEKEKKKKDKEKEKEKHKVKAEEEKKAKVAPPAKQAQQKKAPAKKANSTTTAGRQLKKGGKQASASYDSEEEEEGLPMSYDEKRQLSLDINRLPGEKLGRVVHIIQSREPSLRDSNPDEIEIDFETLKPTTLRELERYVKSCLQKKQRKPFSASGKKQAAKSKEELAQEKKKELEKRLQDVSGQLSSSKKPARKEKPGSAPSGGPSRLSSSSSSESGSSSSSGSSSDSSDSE
Sequence of UniProt Q9Y587 (Q9Y587 whole entry, looked up): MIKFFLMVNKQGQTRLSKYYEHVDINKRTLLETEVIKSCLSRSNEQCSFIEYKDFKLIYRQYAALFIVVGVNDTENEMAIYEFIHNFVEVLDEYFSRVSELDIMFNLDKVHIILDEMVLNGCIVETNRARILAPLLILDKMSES
Sequence of UniProt Q9BUT1 (Q9BUT1 whole entry, looked up): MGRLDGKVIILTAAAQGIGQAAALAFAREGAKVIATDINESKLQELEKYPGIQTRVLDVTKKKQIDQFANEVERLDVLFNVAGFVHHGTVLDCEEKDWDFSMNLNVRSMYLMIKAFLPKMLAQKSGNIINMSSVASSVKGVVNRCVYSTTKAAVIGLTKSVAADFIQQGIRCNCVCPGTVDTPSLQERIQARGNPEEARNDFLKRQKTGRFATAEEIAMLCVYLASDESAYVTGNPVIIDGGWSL

| Target | log2 fold change (IRAK-1-4 Inhibitor I) | log2 fold change (ibrutinib) | log2 fold change [1] | log2 fold change (ralimetinib) | log2 fold change [2] | log2 fold change [3] | log2 fold change [4] | log2 fold change (pinometostat) | log2 fold change [5] | log2 fold change [6] | log2 fold change [7] | log2 fold change [8] | log2 fold change [9] | log2 fold change (Nexturastat A) | log2 fold change [10] | log2 fold change (givinostat) | log2 fold change (barasertib) | log2 fold change (vemurafenib) | log2 fold change [11] | log2 fold change [12] |
| --- | --- | --- | --- | --- | --- | --- | --- | --- | --- | --- | --- | --- | --- | --- | --- | --- | --- | --- | --- | --- |
| ABCA4 (UniProt P78363) | 0.128 | 0.078 | -0.014 | 0.215 | -0.047 | 0.127 | 0.481 | -0.06 | -0.05 | 0.082 | -0.145 | -0.068 | -0.168 | 0.576 (active) | 0.033 | 0.23 | 0.015 |  |  |  |
| AP2M1 (UniProt C9JTK4) | 0.056 | -0.044 | 0.049 |  | 0.005 |  |  | 0.03 | 0.085 | 0.001 | -0.04 |  | -0.033 | 0.009 | -0.172 |  | -0.079 | -0.262 |  |  |
| ANAPC2 (UniProt Q9UJX6) | 0.018 | -0.045 | 0.005 | 0.011 | -0.025 | -0.083 | 0.055 | 0.078 | -0.044 | -0.051 | 0.031 | -0.015 | 0.069 | -0.045 | -0.049 | 0.042 | 0.022 | 0.027 | -0.001 | 0.047 |
| BRIP1 (UniProt Q9BX63) | 0.017 | 0.12 | -0.073 | 0.006 | 0.039 | -0.036 | -0.064 | 0.084 | -0.01 | 0.333 (active) | -0.049 | -0.007 | -0.03 | 0.23 |  | 0.004 | -0.162 | 0.184 | -0.009 | 0.045 |
| BRD3 (UniProt Q15059) | 0.163 | 0.037 | -0.032 | -0.136 |  | 0.152 | -0.065 | 0.143 | 0.026 | 0.162 | 0.261 | 0.008 | -0.003 |  | -0.017 | -0.842 (active) | -0.339 | 0.198 | 0.035 | -0.048 |
| AP4S1 (UniProt Q9Y587) | -0.061 | -0.12 | 0.008 |  | -0.079 | 0 |  | -0.145 | 0.027 |  | 0.033 |  | -0.007 | -0.097 | 0.102 | 0 | -0.008 | 0.107 | -0.017 | 0.02 |
| AFDN isoform 1 (UniProt P55196) | -0.046 | -0.015 | -0.102 | -0.12 | -0.048 | -0.001 | 0.002 | -0.072 |  |  | 0.035 | 0.083 | 0.03 | -0.164 | 0.062 | 0.259 | -0.045 | 0.342 |  |  |
| BDH2 (UniProt Q9BUT1) | -0.009 | 0.041 | -0.073 | -0.059 |  | 0.183 | 0.001 | 0.004 |  |  | -0.051 | -0.085 | 0.016 |  | -0.019 | -0.033 | -0.019 | 0.447 (active) | 0.086 | -0.077 |
| ARFGAP1 (UniProt Q8N6T3) | -0.008 | 0.005 | -0.013 | 0.07 | -0.012 | -0.11 | -0.017 | -0.027 | 0.02 | 0.002 | -0.053 | -0.168 | 0.034 | 0.038 | 0.016 | 0.029 | 0.1 | 0.085 | 0.107 | 0.124 |
